A selection: hits, their analogues and other compounds. The true share with any hit is near 2.2%.
Shn3 3UTR inh = Schnurri-3 reporter inhibition in Clone20 osteoblasts; Clone20 osteoblast Shn3 3'UTR firefly luciferase, 24 h; inhibition, % at 12.5 µM; actives 0.52% (n = 360,000);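 active means mean inhibition of at least 75% with every replicate also reaching 75%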;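 further: 0% = median of neutral control wells and 100% = pilot-screen positive control compound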
LGR2 antag = Drosophila LGR2 receptor signaling inhibition; inhibition, % at 9.99 µM; actives 0.35% (n = 380,000); HEK293 LGR2, CRE-luciferase, bursicon-stimulated, 4 h; AID 720647;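 active means drop in luminescence signal, shown as inhibition above about 50% in the replicate tests, limit read from the data, passing the limit was not always enough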;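 further: agonist challenge used bursicon conditioned medium at about half maximal strength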
PAX8 reporter = inhibitors of PAX8 transcriptional activity in RMG-I cells. RMG-I TPO-luciferase reporter, SteadyGlo, 24 h. actives 1.2% (n = 360,000). AID 652154. inhibition, % at 12.6 µM;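 active means mean replicate inhibition at least 60% with every replicate also reaching 60%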;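 further: luciferase light reporting Pax8 driven TPO promoter activity; plate controls were median of neutral control wells for no effect and mitoxantrone controls for full effect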
MITF TRPM1 inh = MITF TRPM1 promoter inhibition in SK-MEL-5 cells | AID 488899 | inhibition, % at 12.5 µM | actives 0.83% (n = 330,000) | SK-MEL-5 TRPM1 promoter luciferase, 24 h;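 active means mean inhibition across replicates of 60% or more, whatever share of single replicates reaches that level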
EWS-Fli block = EWS/Fli transcriptional activity inhibition; A673 NR0B1-luciferase reporter, viability-normalised; inhibition, % at 12.6 µM; actives 0.67% (n = 350,000); AID 651661;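 active means mean inhibition of at least 50% after viability correction, with every replicate also passing that limit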;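 further: firefly luciferase signal divided by Alamar Blue viability fluorescence both relative to DMSO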
EBV LMP1 NFkB = Epstein-Barr LMP1 NF-kappaB reporter inhibition; actives 0.69% (n = 350,000); LMP1-induced NF-kappaB luciferase reporter cells, luminescence; AID 504558; inhibition, % at 12.5 µM; in the data active means inhibition above about 41%;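 further: 0% = neutral control wells and 100% = reference inhibitor control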
* = called active by the depositor.

Cc1ccc2nc(/C(C#N)=C\c3ccc(N4CCOCC4)o3)[nH]c2c1 was read as Shn3 3UTR inh -57, LGR2 antag -57, MITF TRPM1 inh -78 and EBV LMP1 NFkB -21.
For C/C=C/c1cnc2c(c1)C(=O)N([C@@H](C)CO)C[C@H](C)[C@@H](CN(C)C(=O)Cc1ccccc1)O2 the results were LGR2 antag -9 and EWS-Fli block 1.
Screening O=C(CCc1ccccc1)OCCN1CCOCC1 returned Shn3 3UTR inh -25, MITF TRPM1 inh 2 and EBV LMP1 NFkB -3.
Screening COc1ccc(-c2ccc(N3C(c4cc(OC)cc(OC)c4)=Cc4ccc(OC)cc4C3CC(C)=O)cc2)cc1 (stereo unspecified) returned LGR2 antag -19, PAX8 reporter 63* and EWS-Fli block 0.
`Cc1ccc(Cn2ncc(Cl)c(Cl)c2=O)cc1` gave Shn3 3UTR inh 72, LGR2 antag -10, PAX8 reporter 32, MITF TRPM1 inh inconclusive and EBV LMP1 NFkB -94.
`C[C@H](CO)N1C[C@H](C)[C@H](CN(C)S(=O)(=O)c2cccs2)Oc2ccc(NC(=O)Nc3ccc(C(F)(F)F)cc3)cc2CC1=O` gave LGR2 antag 9, PAX8 reporter 15 and EWS-Fli block 56*.
`C[C@@H]1CN([C@H](C)CO)C(=O)c2cc(NC(=O)C3CCCCC3)ccc2O[C@@H](C)CCCCO[C@@H]1CN(C)S(=O)(=O)c1cn(C)cn1` gave LGR2 antag 7, PAX8 reporter -14 and EWS-Fli block 4.
COc1ccc(C#Cc2ccc3c(c2)[C@]2(C(=O)N3)[C@H](c3ccccc3OCCO)N3[C@H](c4ccccc4)[C@H](c4ccccc4)OC(=O)[C@H]3[C@@H]2C(=O)NC[C@H](O)c2ccccc2)cc1 was read as PAX8 reporter 89* and EWS-Fli block 3.
Cc1noc(C)c1NC(=O)Nc1cccc2c1O[C@H](CN(C)S(=O)(=O)c1ccc(F)cc1)[C@@H](C)CN([C@@H](C)CO)C2=O was read as LGR2 antag 1 and EWS-Fli block 7.
For COc1ccc(CCN2C(=O)CSC2=S)cc1OC the results were Shn3 3UTR inh 0, LGR2 antag 6, PAX8 reporter 90*, MITF TRPM1 inh 15, EWS-Fli block 22 and EBV LMP1 NFkB 26.
`CCOC(=O)N1CCN(C2=C(NS(=O)(=O)c3ccccc3)C(=O)c3ccccc3C2=O)CC1` gave Shn3 3UTR inh 0, LGR2 antag 12, PAX8 reporter 12, MITF TRPM1 inh 23, EWS-Fli block -8 and EBV LMP1 NFkB 2.
For COC(=O)C1=C(C(C)=O)C(c2ccc(C(=O)OC)cc2)n2nnnc2N1 (stereo unspecified) the results were Shn3 3UTR inh -4, MITF TRPM1 inh 5 and EBV LMP1 NFkB -2.
CS(=O)(=O)c1nc(-c2ccccc2)cc(C(F)(F)F)n1 was read as Shn3 3UTR inh 95*, MITF TRPM1 inh 95* and EBV LMP1 NFkB 30.
CNC(=O)C[C@H]1CC[C@@H]2[C@@H](COc3ccc(NC(=O)c4ccccc4Cl)cc3C(=O)N2C)O1 was read as LGR2 antag -15, PAX8 reporter -54 and EWS-Fli block -14.
For C=CCNc1nc2c(c(=O)n(C)c(=O)n2C)n1CCCCCC the results were Shn3 3UTR inh 88*, MITF TRPM1 inh 33 and EBV LMP1 NFkB 1.
Cc1ccc(C(C)C)c(OCc2ccc(C(=O)N/N=C/c3ccc(C(=O)O)cc3)cc2)c1 was read as Shn3 3UTR inh 8, LGR2 antag -59, PAX8 reporter -50, MITF TRPM1 inh -4, EWS-Fli block 32 and EBV LMP1 NFkB -3.
COc1ccc(NC(=O)N2[C@@H]3CNC[C@H]2C3c2ccc(-c3ccc(C)cc3)cc2)cc1 (stereo partly specified) was read as LGR2 antag -43.
Screening COc1ccc2nc(-c3ccc(CN4CCC(c5nc6ccccc6[nH]5)CC4)cc3)c(-c3ccccc3)nc2c1 returned LGR2 antag 15, PAX8 reporter 40 and EWS-Fli block 22.
O=C(Cn1c(COc2ccc(Cl)cc2)nc2ccccc21)NCC(F)(F)F was read as Shn3 3UTR inh -24, LGR2 antag -7, PAX8 reporter -18, MITF TRPM1 inh -1 and EBV LMP1 NFkB -4.
For Cc1ccc(-c2csc(N3CCN(CCCn4c(-c5ccncc5)nc5ccccc54)CC3)n2)cc1 the results were Shn3 3UTR inh 6, LGR2 antag 27, PAX8 reporter 46, MITF TRPM1 inh 67*, EWS-Fli block 32 and EBV LMP1 NFkB 33.
`COCCNC(=O)C[C@@H]1CC[C@@H]2[C@H](COC[C@H](O)CN2S(=O)(=O)c2ccccc2C)O1` gave LGR2 antag 14, PAX8 reporter -6 and EWS-Fli block 6.
Screening COc1ccc(NC(=O)Nc2cccc3c2O[C@H](CN(C)C(=O)Nc2ccc(OC)cc2)[C@H](C)CN([C@H](C)CO)C3=O)cc1 returned LGR2 antag 19, PAX8 reporter -10 and EWS-Fli block 4.
For COCC(=O)N(C)C[C@H]1Oc2cc(C#CCC3CCCC3)ccc2S(=O)(=O)N([C@H](C)CO)C[C@H]1C the results were LGR2 antag 16, PAX8 reporter 69* and EWS-Fli block -6.
Screening COCCn1c(C)cc(C(=O)COc2ccc(C)nc2[N+](=O)[O-])c1C returned Shn3 3UTR inh 58, LGR2 antag -1, PAX8 reporter -21, MITF TRPM1 inh 36, EWS-Fli block 19 and EBV LMP1 NFkB 45*.
For Cc1cccc(-c2ccc3ncnc(NCc4cccs4)c3c2)c1 the results were Shn3 3UTR inh 11, LGR2 antag 0, PAX8 reporter 65*, MITF TRPM1 inh 43, EWS-Fli block 39 and EBV LMP1 NFkB -5.
For C[C@@H]1CCCCO[C@H](CN(C)S(=O)(=O)c2ccc(F)cc2)[C@H](C)CN([C@@H](C)CO)C(=O)c2cc(NC(=O)Nc3ccc(C(F)(F)F)cc3)ccc2O1 the results were LGR2 antag 5, PAX8 reporter 58 and EWS-Fli block -8.
Screening COCCNC(=O)C[C@@H]1CC[C@H]2[C@H](COc3ccc(NC(=O)COC)cc3C(=O)N2C)O1 returned LGR2 antag -3, PAX8 reporter -2 and EWS-Fli block -5.
`Cc1ccccc1N=C1N=C(N)c2ccccc21` gave Shn3 3UTR inh 1, LGR2 antag -10, PAX8 reporter 138*, MITF TRPM1 inh 6, EWS-Fli block 7 and EBV LMP1 NFkB -16.
CSc1ccc(CN(C)C(=O)c2cccc(S(=O)(=O)N3CCN(Cc4ccccc4)CC3)c2)cc1 was read as Shn3 3UTR inh 88*, LGR2 antag 8, PAX8 reporter 21, MITF TRPM1 inh 28, EWS-Fli block 28 and EBV LMP1 NFkB 13.

From PubChem
